According to the supplement of paper PMC4709259:
Structures can show the parent of a compound that is named as a salt. ± gives the standard deviation.

system: Jurkat; test: mean cell size (FSC-A) relative to DMSO control (fraction of control); higher = larger cells; details: 48 h
Summary of the method: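 Jurkat cells at 600 cells/µl were incubated for 1 h and then treated for 48h with the Enzo Screen-Well FDA Approved Drug Library v2.0 at 25µM, with DMSO at 0.9% (v/v) final. Compounds that reduced counts below 20% of controls were retested in 10-fold dilutions down to 25nM. Cell count and mean cell size, taken as forward scatter area, were measured by flow cytometry relative to solvent-only controls. Each plate carried 6-12 controls, and values are means of 3 biological replicates.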

| Structure (SMILES) | mean cell size |
| --- | --- |
| Nc1ccncc1 [Dalfampridine (4-Aminopyridine)] (concentration: 25 µM) | 0.999 ± 0.044 |
| CC(C)C[C@H](CN)CC(=O)O [Pregabalin] (concentration: 25 µM) | 1.03 ± 0.02 |
| CN1[C@@H]2CC[C@H]1C[C@@H](OC(=O)C(CO)c1ccccc1)C2 (stereo partly specified) [Atropine Sulfate Monohydrate] (concentration: 25 µM) | 0.974 ± 0.017 |
| C=CCN1CC[C@]23c4c5ccc(O)c4O[C@H]2C(=O)CC[C@@]3(O)[C@H]1C5 [Naloxone·HCl] (concentration: 25 µM) | 0.947 ± 0.018 |
| O=C(O)CCCc1ccc(N(CCCl)CCCl)cc1 [Chlorambucil] (concentration: 250 nM) | 0.945 ± 0.019 |
| CCOC(=O)CC(SP(=S)(OC)OC)C(=O)OCC (stereo unspecified) [Malathion] (concentration: 25 µM) | 0.916 ± 0.041 |
| O=P1(N(CCCl)CCCl)NCCCO1 (stereo unspecified) [Cyclophosphamide (Free Base)] (concentration: 25 µM) | 1.01 ± 0.051 |
| COc1cc2c(cc1OC)C1CC(=O)C(CC(C)C)CN1CC2 (stereo unspecified) [Tetrabenazine] (concentration: 25 µM) | 0.921 ± 0.031 |
| CC(C)N(CCC(C(N)=O)(c1ccccc1)c1ccccn1)C(C)C (stereo unspecified) [Disopyramide] (concentration: 25 µM) | 0.985 ± 0.041 |
| C=C1C[C@@H]2[C@H](CC[C@]3(C)C(=O)CC[C@@H]23)[C@@]2(C)C=CC(=O)C=C12 [Exemestane] (concentration: 25 µM) | 0.914 ± 0.029 |
| CCOC(=O)c1cncn1[C@H](C)c1ccccc1 [Etomidate] (concentration: 25 µM) | 1.04 ± 0.049 |
